Screens: PubChem, University of Pittsburgh Molecular Library Screening Center
The full list was thinned out, with hits kept by preference.
HIV RNase H inh-1: inhibitors of HIV-1 reverse transcriptase RNase H; 1.9% of 65,000 active; inhibition, % at 10 µM; P04585; RT-RNase H RNA/DNA duplex cleavage, fluorescence; AID 565; in the data active = inhibition above about 50%
HIV RNase H inh-2: confirmation of HIV-1 reverse transcriptase RNase H inhibitors | AID 651 | inhibition, % at 10 µM | shares compounds with HIV RNase H inh-1 | 39% of 1,000 active | Recombinant RT RNase H, fluorescent RNA/DNA duplex cleavage; in the data active = inhibition above about 48%; inconclusive = no clear call, values can overlap the other calls
Numbers without * were called inactive; ? = inconclusive.

SMILES	HIV RNase H inh-1	others
CCOC(=O)c1nn(-c2ccc(OC)cc2)c(=O)c2c(NC(=O)c3ccco3)scc12	1
CCOC(=O)c1cnc(SCc2nc(N)nc(Nc3ccc(C)cc3)n2)nc1N	-21
O=C(CSc1nc(-c2ccncc2)nn1CC(=O)N1CCCCC1)NC1CCCC1	-8
COc1ccc(CCN(C(=O)c2ccc(F)cc2)C2=CC3CCC(C2)N3C)cc1OC (stereo not given)	-6
Cc1ccc(-c2cc(C(=O)Nc3cc(C)ccc3C)[nH]n2)c(O)c1	20
C/C=C/Cn1c(SCc2ccc(C)cc2)nc2c1c(=O)[nH]c(=O)n2C	-10
COCCN1Cc2cccc(C(=O)Nc3cccc(OC)c3)c2C1=O	-9
CCn1c(SCC(=O)Nc2ccc(N(C)C)cc2)nnc1-c1cccc(C)c1	6
Cc1nc(SCN2C(=O)c3ccccc3C2=O)n[nH]1	-4
Cc1cc(NC(=O)c2cc3n(n2)C(C(F)(F)F)CC(c2ccco2)N3)n(-c2ccccc2)n1 (stereo not given)	62*	HIV RNase H inh-2=44
CC1=C(C(=O)NC2CCC(C)CC2)C2(CCC(C)CC2)OC1=O (stereo not given)	3
O=C(NCc1cccs1)c1ccccc1C(=O)NCc1cccs1	-1
O=C(CCSc1nc(-c2ccco2)cc(C(F)(F)F)n1)N1CCCc2ccccc21	-14
CCOC(=O)C1CCCn2c1nc1sc3c(c1c2=O)CCCC3 (stereo not given)	-4
OC(CNC1CCCCC1)CN1CCN(CC(O)CNC2CCCCC2)CC1 (stereo not given)	-5
COC(=O)c1ccc(NC(=O)CSc2nnc(COc3ccc4c(c3)CCCC4)o2)cc1	75*	HIV RNase H inh-2=30
COc1cccc(C2C(C(N)=O)=C(C)Nc3nc(-c4ccccc4Cl)nn32)c1 (stereo not given)	-1
CC(CCc1ccccc1)NC(=O)C1CCN(S(=O)(=O)N2CCCCC2)CC1 (stereo not given)	-5
O=C(Nc1ccc(N2CCCCC2)c(C(=O)O)c1)c1ccco1	-15
C=CCn1c(SCCCc2ccccc2)nc2c1c(=O)[nH]c(=O)n2C	-34
CN(CC(=O)N1CC=C(c2ccccc2)CC1)S(=O)(=O)c1cnc[nH]1	-3
COc1ccccc1-c1nnc2n1N=C(c1ccc(O)c(O)c1)CS2	94*	HIV RNase H inh-2=58*
CCOC(=O)CC(=O)CSc1nnc2c(n1)[nH]c1ccccc12	-11
c1ccc2sc(SCc3ccc(-c4nnco4)cc3)nc2c1	-20
CCC(c1nnnn1Cc1ccccc1)N(Cc1ccco1)Cc1cc2cc(OC)ccc2[nH]c1=O (stereo not given)	-10
SMILES	HIV RNase H inh-1	others
O=C(Nc1ccc(F)cc1)c1cc(S(=O)(=O)N2CCCCC2)cs1	4
COc1ccc(O)c(-c2[nH]ncc2C(=O)c2ccccc2C)c1	-6
Cc1ccc(-n2ncc3c(N4CCN(c5ccccc5)CC4)ncnc32)c(C)c1	3
Cc1ccc(NS(=O)(=O)c2ccc(C(=O)N3CCCN(C)CC3)cc2)cc1	-10
CCOC(=O)c1ccc(CNC(=O)Cn2nnc(-c3ccc(C)cc3)n2)o1	-6
CCn1c(=O)cc(SCC(=O)Nc2ccccc2N2CCN(C)CC2)c2ccccc21	-2
COc1ccc(OC)c(NS(=O)(=O)Cc2ccccc2)c1	77*	HIV RNase H inh-2=?
CCOC(=O)c1ccc(CSc2nnc(N)s2)cc1	-18
COC(=O)c1oc2ccc(Br)cc2c1NC(=O)c1ccccc1	59*	HIV RNase H inh-2=76*
C=CCSc1nc2c(c(=O)[nH]c(=O)n2C)n1Cc1ccc(C)cc1	84*	HIV RNase H inh-2=31
COC(=O)Nc1sc2c(c1C(=O)NCc1ccco1)CCC2	-15
CC(C)(C)C(=O)NC1(C(F)(F)F)C(=O)Nc2c1c(=O)[nH]c(=O)n2Cc1ccco1 (stereo not given)	-6
Cc1sc2nc(SCC(=O)NCc3ccco3)[nH]c(=O)c2c1C	-2
CCOC(=O)N1CCN(C(=O)CCc2ccc(S(=O)(=O)NCCc3ccccc3)cc2)CC1	2
Cc1ccc(Cn2ccc(NC(=O)c3c(-c4ccccc4Cl)noc3C)n2)cc1	-18
Cc1cc(NS(=O)(=O)c2ccccc2)cc(Cl)c1O	78*	HIV RNase H inh-2=9
CCOC(=O)CNC(=O)Nc1ccccc1C(=O)OC	-1
O=C(O)c1ccc(Cl)c2c1C1C=CCC1C(c1ccccn1)N2 (stereo not given)	83*	HIV RNase H inh-2=-2
COc1ccc(CC(=O)Nc2cc(C)ccn2)cc1	-24
CCc1ccc(C2C(C#N)=C(N)SC(N)=C2C#N)s1	11
Cc1ccc(C(=O)CSc2nc3cc(S(=O)(=O)N4CCOCC4)ccc3o2)cc1	72*	HIV RNase H inh-2=23
COc1ccc(C2CC(=O)N3CN(c4ccc(C)c(Cl)c4)CSC3=C2C#N)cc1OC (stereo not given)	18
Cc1ccc2nc(NC3=NCN(Cc4ccc5c(c4)OCO5)CN3)nc(C)c2c1	-5
COC(=O)c1ccc(C2C(C(C)=O)=C(C)Nc3ncnn32)cc1 (stereo not given)	-13
O=C(c1cccc2cccc(O)c12)N1CCCCC1	1
O=C1CC(N2CCN(C/C=C/c3ccccc3)CC2)C(=O)N1Cc1cccs1 (stereo not given)	5
